Data from PubChem BioAssay.
Active and inactive are the calls of the source. How the calls were made is not given here.

The compounds below were run on Aerobactin synthetase IucA (Klebsiella pneumoniae, hypervirulent) (assay: IucA enzyme inhibition, biochemical, LOPAC library, absorbance readout (AID 1346212;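 further: 100% = no compound wells and 0% = no enzyme wells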)). Conditions: IucA enzyme assay, absorbance (OD) readout; hits give low values;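 tested at 8 µM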.

| Structure (SMILES) | remaining activity |
| --- | --- |
| CC1(C)C(=O)N(CCN2CCC(C(=O)c3ccc(F)cc3)CC2)c2ccccc21 | 118% (inactive) |
| Nc1ncnc2c1ncn2[C@@H]1O[C@H](COP(=O)(O)OP(=O)(O)OP(=O)(O)OP(=O)(O)OC[C@@H]2O[C@H](n3cnc4c(N)ncnc43)C(O)[C@@H]2O)[C@H](O)C1O (stereo not given in full) | 91.8% (inactive) |
| OC[C@H]1O[C@@H](n2cnc3c(N[C@H]4CCC[C@@H]4O)ncnc32)[C@H](O)[C@@H]1O | 123% (inactive) |
| Cc1ccc(=O)n(-c2ccccc2)c1 | 120% (inactive) |
| Nc1ncnc2c1nc(Sc1ccc(Cl)cc1)n2C1OC2COP(=O)(O)O[C@@H]2[C@@H]1O (stereo not given in full) | 108% (inactive) |
| Nc1c(S(=O)(=O)O)cc(Nc2ccc(Nc3nc(Cl)nc(Nc4cccc(S(=O)(=O)O)c4)n3)c(S(=O)(=O)O)c2)c2c1C(=O)c1ccccc1C2=O | 100% (inactive) |
| Oc1cc2c(cc1O)CN(C(=S)NCCc1ccc(Cl)cc1)CCC2 | 97.8% (inactive) |
| CC(=O)O[C@H]1C[C@@H]2CC[C@@H]3[C@H](CC[C@@]4(C)[C@H]3C[C@H]([N+]3(C)CCCCC3)[C@@H]4OC(C)=O)[C@@]2(C)C[C@@H]1[N+]1(C)CCCCC1 | 121% (inactive) |
| CN1CCc2ccccc2Cc2[nH]c3ccccc3c2CC1 | 107% (inactive) |
| Cc1nc(N=Nc2cc([N+](=O)[O-])ccc2Cl)c(COP(=O)(O)O)c(C=O)c1O | 117% (inactive) |
| C#CCN1C(C)=C(C(=O)OC)C(c2cccc([N+](=O)[O-])c2)C(C(=O)OCC)=C1C (stereo not given) | 112% (inactive) |
| COc1cc2c(cc1O)CC[C@@H]1[C@@H]2CC[C@]2(C)[C@@H](O)CC[C@@H]12 | 116% (inactive) |
| O=C(CCNNC(=O)c1ccncc1)NCc1ccccc1 | 115% (inactive) |
| CCn1ccnc1CC1COc2ccccc2O1 (stereo not given) | 112% (inactive) |
| N[C@H](C(=O)O)[C@H]1C[C@@H]1C(=O)O | 93.8% (inactive) |
| CCN1/C(=C/C(C)=O)Sc2ccc(OC)cc21 | 123% (inactive) |
| N[C@@H](CCC(=O)N[C@@H](CSN=O)C(=O)NCC(=O)O)C(=O)O | 119% (inactive) |
| NC(=S)c1ccc[n+]([C@@H]2O[C@@H](COP(=O)([O-])OP(=O)(O)OC[C@H]3O[C@@H](n4cnc5c(N)ncnc54)C(OP(=O)(O)O)[C@H]3O)C(O)C2O)c1 (stereo not given in full) | 97.1% (inactive) |
| N#CC(=C(/N)Sc1ccccc1N)/C(C#N)=C(\N)Sc1ccccc1N | 104% (inactive) |
| CCOC(=O)C1=C(C)NC(C)=C(C(=O)OC)C1c1cccc([N+](=O)[O-])c1 (stereo not given) | 112% (inactive) |

| Structure (SMILES) | remaining activity |
| --- | --- |
| O=C(Nc1cccc(C(=O)Nc2ccc(S(=O)(=O)O)c3cc(S(=O)(=O)O)cc(S(=O)(=O)O)c23)c1)Nc1cccc(C(=O)Nc2ccc(S(=O)(=O)O)c3cc(S(=O)(=O)O)cc(S(=O)(=O)O)c23)c1 | 88.6% (inactive) |
| CC(C(O)c1ccc(O)cc1)N1CCC(Cc2ccccc2)CC1 (stereo not given) | 105% (inactive) |
| N[C@@H](Cc1ccc(O)c(I)c1)C(=O)O | 121% (inactive) |
| COc1ccc([C@@H]2Sc3ccccc3N(CCN(C)C)C(=O)[C@@H]2OC(C)=O)cc1 | 109% (inactive) |
| Nc1nc(SCc2ccc([N+](=O)[O-])cc2)c2ncn([C@@H]3O[C@H](CO)[C@H](O)C3O)c2n1 (stereo not given in full) | 107% (inactive) |
| CNCC[C@H](Oc1ccc(C(F)(F)F)cc1)c1ccccc1 | 93.6% (inactive) |
| C[C@@](Cc1ccc(O)c(O)c1)(NN)C(=O)O | 81.8% (inactive) |
| CC(N)=O | 124% (inactive) |
| C=CCn1c(=O)c2c(nc(-c3ccc(S(=O)(=O)O)cc3)n2C)n(C)c1=O | 128% (inactive) |
| NC1CCN(c2cccc(Cl)n2)CC1 | 104% (inactive) |
| CC(C)(CO)Cc1cc(C(C)(C)C)c(O)c(C(C)(C)C)c1 | 109% (inactive) |
| CCCCCC(O)c1cccc(OCc2ccc3ccccc3n2)c1 (stereo not given) | 98.9% (inactive) |
| COc1cc([C@@H]2c3cc4c(cc3[C@@H](O[C@@H]3O[C@@H]5CO[C@@H](C)O[C@H]5[C@H](O)[C@H]3O)[C@H]3COC(=O)[C@H]23)OCO4)cc(OC)c1O | 127% (inactive) |
| N[C@@H](Cc1c[nH]c2ccc(O)cc12)C(=O)O | 99.1% (inactive) |
| COc1ccc2c(c1)c(CC(=O)O)c(C)n2C(=O)c1ccccc1 | 111% (inactive) |
| N#CC(C#N)=C(N)/C(C#N)=C/c1ccc(O)cc1 | 117% (inactive) |
| CCc1c(C)[nH]c2c1C(=O)C(CN1CCOCC1)CC2 (stereo not given) | 121% (inactive) |
| COC(=O)C(C)(N)Cc1ccc(O)cc1 (stereo not given) | 114% (inactive) |
| O=c1c2ccccc2nc2n1CCc1c-2[nH]c2ccccc12 | 82.9% (inactive) |
| CCOC(=O)c1cnc2c(cnn2CC)c1NN=C(C)C | 124% (inactive) |
